# From PubChem BioAssay
# System: PRMT1 (protein arginine N-methyltransferase 1)
# Test: small molecules binding arginine methyltransferase PRMT1 – biochemical, small-molecule microarray, 635 nm fluorescence, primary screen (AID 1088);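 further: binding of Prmt1 protein to compounds spotted on small-molecule microarray slides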
# Conditions: higher = more signal
row,Structure (SMILES),composite z-score
1,CC(C)C(O)C1C=CC2C(=O)N(c3ccccc3)C(=O)C2N1Nc1ccccc1 (configuration not stated),1.34
2,CC(C)C(CO)N1C(=O)[C@@H]2[C@H]3C(=O)OCC=C[C@H]3OC23C=CCN(c2ccc(Cl)cc2)C(=O)[C@@H]13 (some centres not stated),0.193
3,CCOC(=O)C[C@H]1[C@H](OC(=O)Cc2ccc3c(c2)OCO3)[C@@H](NC(=O)c2ccc3ccccc3n2)c2cc(OCCCO)ccc2N1C(=O)c1ccc2ccccc2n1,0.755
4,CCCC=C(CCC)[C@@H](NC(=O)C(C)(C)C)c1ccc(C(=O)OC)cc1,0.0225
5,COC(=O)[C@@]1(Cc2ccccc2)[C@H]2c3cc(C(=O)N4CCCC4)n(CCc4ccccn4)c3C[C@H]2CN1C(=O)c1ccccc1,0.123
6,CC(C)c1ccc(NN2C(C(O)c3ccc(C#N)cc3)C=CC3C(=O)N(c4ccccc4)C(=O)C32)cc1 (configuration not stated),1.54
7,COc1ccc([Si](C)(C)[C@H]2[C@H](CC(=O)N3Cc4ccccc4C[C@H]3CO)O[C@@]3(C(=O)N(Cc4ccc(N5CCOC5=O)cc4)c4ccccc43)[C@@H]2C)cc1,1.57
